Compounds without any hit were thinned out: in the full panel of roughly 79,000, 15% have a hit. Calls of active or inactive are those of the source. Cut-off read from the data, not from the text of the source: active = growth inhibition above about 70%; inactive = the rest.
Assay: NCI Yeast Anticancer Drug Screen. Data for the wt2 strain (AID 169);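 note: 0% = growth of vehicle-treated yeast cultures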
Details: S. cerevisiae wt2 strain growth inhibition, hits give high values
Description: Growth inhibition of yeast strains with defined genetic alterations is measured as a screen for potential anti-cancer activity. Selected strains with alterations in DNA damage repair or cell cycle control were exposed to compounds and growth inhibition was measured relative to vehicle treated controls. The strain used in this assay is wt2

Measured: growth inhibition

CCCCCCCCCCCCCCCCOP(=O)(O)OCC(N)C(=O)O (stereo not given)
inactive: at 1.2 µM -17% | at 3.7 µM -22% | at 11.0 µM -22% | at 33.0 µM -22% | at 100.0 µM 48%

CC1=NOC(=O)/C1=C/c1ccc2c(c1)OCO2
inactive: at 1.2 µM 2% | at 3.7 µM 0% | at 11.0 µM 8% | at 33.0 µM 12% | at 100.0 µM 13%

CCN(CC)CCNc1ccc2ncn3c4cc(OC)c(OC)c(=O)c4c(O)c1c23
inactive: at 1.2 µM -3% | at 3.7 µM 0% | at 11.0 µM 1% | at 33.0 µM 1% | at 100.0 µM 2%

Cc1nc(Nc2ccccc2[N+](=O)[O-])sc1C(=O)CC(=O)C(=O)Nc1c(C(C)C)cccc1C(C)C
inactive: at 1.2 µM -1% | at 3.7 µM 0% | at 11.0 µM 0% | at 33.0 µM 2% | at 100.0 µM 0%

Cc1sc2ccc3ccccc3c2[n+]1C
active: at 100.0 µM 94%
inactive: at 1.2 µM -11% | at 3.7 µM 2% | at 11.0 µM -12% | at 33.0 µM 8%

NNC(=O)CCc1cc2ccccc2c2ccccc12
inactive: at 1.2 µM -8% | at 3.7 µM 1% | at 11.0 µM 18% | at 33.0 µM 53%
active: at 100.0 µM 100%

c1ccc2cc(NCNc3ccc4ccccc4c3)ccc2c1
inactive: at 1.2 µM -1% | at 3.7 µM 1% | at 11.0 µM 1% | at 33.0 µM 7% | at 100.0 µM 12%

Nc1ncc(-c2ccc(Br)cc2)s1
inactive: at 1.2 µM 8% | at 3.7 µM 8% | at 11.0 µM 8%
active: at 33.0 µM 93% | at 100.0 µM 98%

From PubChem BioAssay (NCI)
